# Results reported in article PMC4336329 (PLoS ONE, 2015).
# Screen size: about 310,000 compounds; about 14,000 (4.5%) showed an effect of 50% or more. Effects have a minus sign here. The entries come from a sample that favours strong results as a whole.
# Target: human ether-à-go-go-related gene (hERG) potassium channel (human, UniProt Q12809)
# Experiment: primary screen, population patch clamp on CHO cells stably expressing hERG; higher = less effect of the substance
# 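Further: peak tail current of the secondary pulse compared with the same well before compound.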
# Sequence of human ether-à-go-go-related gene (hERG) potassium channel (Q12809 whole entry, looked up): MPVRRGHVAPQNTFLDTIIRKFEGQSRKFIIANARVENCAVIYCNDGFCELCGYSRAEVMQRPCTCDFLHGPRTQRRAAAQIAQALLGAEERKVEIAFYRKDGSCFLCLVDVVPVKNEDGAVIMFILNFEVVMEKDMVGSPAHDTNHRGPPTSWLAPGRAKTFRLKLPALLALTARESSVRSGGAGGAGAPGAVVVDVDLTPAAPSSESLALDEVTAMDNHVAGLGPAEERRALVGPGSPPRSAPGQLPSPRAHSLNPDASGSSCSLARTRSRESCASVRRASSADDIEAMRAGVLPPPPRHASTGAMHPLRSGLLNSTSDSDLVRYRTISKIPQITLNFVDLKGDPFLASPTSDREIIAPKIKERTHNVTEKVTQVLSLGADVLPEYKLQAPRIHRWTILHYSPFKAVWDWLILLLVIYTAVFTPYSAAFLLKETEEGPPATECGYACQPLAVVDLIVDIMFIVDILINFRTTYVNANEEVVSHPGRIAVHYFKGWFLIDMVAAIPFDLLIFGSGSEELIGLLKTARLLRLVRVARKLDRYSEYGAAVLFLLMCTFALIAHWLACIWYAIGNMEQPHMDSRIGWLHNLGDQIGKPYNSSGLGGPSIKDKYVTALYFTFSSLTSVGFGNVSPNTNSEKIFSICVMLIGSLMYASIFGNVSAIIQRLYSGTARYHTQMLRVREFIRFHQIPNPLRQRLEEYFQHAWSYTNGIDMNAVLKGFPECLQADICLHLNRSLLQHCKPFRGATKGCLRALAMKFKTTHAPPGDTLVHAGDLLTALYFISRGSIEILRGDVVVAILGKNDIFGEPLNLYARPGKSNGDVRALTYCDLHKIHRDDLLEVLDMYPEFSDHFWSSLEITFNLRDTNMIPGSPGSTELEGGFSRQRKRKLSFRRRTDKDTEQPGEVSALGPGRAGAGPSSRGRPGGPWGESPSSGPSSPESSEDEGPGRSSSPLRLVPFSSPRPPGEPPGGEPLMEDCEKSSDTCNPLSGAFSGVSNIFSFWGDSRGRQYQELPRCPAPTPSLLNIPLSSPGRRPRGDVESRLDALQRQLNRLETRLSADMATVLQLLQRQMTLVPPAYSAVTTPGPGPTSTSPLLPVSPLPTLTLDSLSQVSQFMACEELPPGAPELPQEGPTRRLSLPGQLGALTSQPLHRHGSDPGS
row,SMILES,"hERG current change (%, negative = inhibition) at 10uM"
1,O=C(CCc1ccc(S(=O)(=O)N2CCOCC2)cc1)N1CCc2ccccc2C1,-14.5%
2,O=[N+]([O-])c1ccc(C(O)CN2CCOCC2)cc1 (stereo not drawn),18.5%
3,CCN(CC)C(=O)C1CCCN(Cc2sccc2C)C1 (stereo not drawn),11.6%
4,O=C(Nc1cccc(Cl)c1)NC1CC2CCC1C2 (stereo not drawn),9.69%
5,O=C(CN(C(=O)c1ccccc1Cl)N1C(=O)C2C3C=CC(C3)C2C1=O)c1cccs1 (stereo not drawn),7.25%
6,CCn1nnnc1SCC(=O)c1ccc(NC(C)=O)cc1,0.37%
7,N=c1c(S(=O)(=O)c2ccc(Cl)cc2)cc2c(=O)n3ccccc3nc2n1CCN1CCOCC1,-46.4%
8,COc1ccc(N(CC(=O)NCc2cccnc2)S(=O)(=O)c2ccccc2)c(OC)c1,-8.52%
9,O=C1CS/C(=N\c2ccccn2)N1C1CCCCC1,13.7%
10,Cc1c(C(=O)N2CCN(c3ccccn3)CC2)sc2ncnc(N3CCN(c4ccccc4)CC3)c12,-32.8%
11,Cc1ccc(/C=C2\SC(N3CCCCC3)=NC2=O)cc1,0.193%
12,CC(C)(C)NC(=O)CN(C(=O)CCC(=O)Nc1nccs1)c1ccc(F)cc1,12.6%
13,COc1ccc(S(=O)(=O)N2CCCC(C(=O)NCc3ccco3)C2)cc1OC (stereo not drawn),10.1%
14,O=C(NCC1CCCN(Cc2ccc3nonc3c2)C1)c1ccc(F)cc1 (stereo not drawn),-60.8%
15,COc1ccc(CN2CCCC(CNC(=O)c3ccc(F)cc3)C2)cc1OC (stereo not drawn),-70.6%
16,Cc1ccccc1-c1nc(CN2CCC(C(=O)NCCN3CCOCC3)CC2)c(C)o1,-11.4%
17,Cc1ccc2nc(/C(C#N)=C\c3ccc(Oc4ccc(C(F)(F)F)cc4[N+](=O)[O-])cc3)[nH]c2c1,20.8%
18,C/C(O)=C(\C#N)P(=O)(c1ccccc1)c1ccccc1,11.6%
19,S=C1NC2(CCCCC2)Cc2ccccc21,12.4%
20,O=C(CNc1cccc(C(F)(F)F)c1)Nc1cccc(S(=O)(=O)N2CCCC2)c1,-6.44%
21,Cn1c(SCC(=O)N2CCCc3ccccc32)nnc1-c1c[nH]c2ccccc12,-10.2%
22,O=C(c1ccc(OC2CCN(CCO)CC2)cc1)N1CCCC1,18.1%

row,SMILES,"hERG current change (%, negative = inhibition) at 10uM"
1,COc1cc(C(C)=O)ccc1OC(=O)C(C)N1C(=O)c2ccccc2C1=O (stereo not drawn),-13%
2,CN(C)C(CNC(=O)c1ccccc1OCc1ccc(Cl)cc1)c1ccco1 (stereo not drawn),-60.3%
3,C=C(C)c1cccc(C(C)(C)NC(=O)N2CCN(CC(N)=O)CC2)c1,11.3%
4,CCC(C)NCCCCOc1ccc(Cl)cc1C.O=C(O)C(=O)O (stereo not drawn),-58.6%
5,CCCNc1nc(Nc2ccc(C)cc2)nc(N2CCCC2)n1,-30.6%
6,O=C(Nc1ccccc1)N1CCN(c2ccc(F)cc2)CC1,-7.74%
7,COc1cccc(/C=C/C(=O)OCC(=O)Nc2ccc(Cl)cn2)c1,28.1%
8,C=CCN1C(=O)C(Cc2ccccc2)SC1=Nc1ccc(C(=O)O)cc1 (stereo not drawn),-3.37%
9,Nc1c(Cl)cc(-c2csc(N3CCCC3c3nc4cc(Cl)c(Cl)cc4n3CCCO)n2)cc1Cl (stereo not drawn),-2.8%
10,O=C(Nc1ncc(Cc2ccccc2)s1)C1COc2ccccc2O1 (stereo not drawn),-0.581%
11,CSc1ccccc1NC(=O)Cc1ccc(Br)cc1,-10.2%
12,Cc1ccc(NC(=O)CNC2CCCCC2)cc1Cl,6.64%
13,CCN(CC)CCN(C(=O)c1cc(Cl)sc1Cl)c1nc2cc3c(cc2s1)OCO3.Cl,-24.7%
14,NC(=O)C1CCN(CC(=O)N2c3ccccc3CCc3ccccc32)CC1,19.3%
15,Cn1c(CCN2CCN(c3ccccn3)CC2)nc2cc(NC(=O)COc3ccccc3)ccc21,-72.5%
16,CN(Cc1nc(-c2cccs2)no1)CC1(N2CCOCC2)CCCCC1,-24.2%
17,Cn1c(=O)n(C)c2cc([N+](=O)[O-])c(N3CCN(C(=O)c4ccc(Cl)cc4)CC3)cc21,-65.9%
18,CC(C)Oc1ccc(CN2CCCC(CO)(Cc3ccc(F)cc3)C2)cc1 (stereo not drawn),-58.7%
19,COc1ccc(/C=N/NC(=O)c2ccoc2C)cc1OC,-9.75%
20,CC(=O)Nc1ccc(S(=O)(=O)N2CCN(c3cc(C)nc4ncnn34)CC2)cc1,-27.9%
21,O=C(c1c[nH]c2ccccc12)N1CCOCC1,8.48%
22,O=C(COC(=O)c1ccc2c(c1)S(=O)(=O)N=C1CCCCCN12)NCCc1ccc(F)cc1,-3.75%

row,SMILES,"hERG current change (%, negative = inhibition) at 10uM"
1,CCN(CC)CCOC(c1ccccc1)c1ccc(C)cc1.Cl (stereo not drawn),-73%
2,Cc1c(NC(=O)c2ccc(Cl)nc2)cccc1-c1nc2cccnc2s1,-48.1%
3,O=C(NCCO)c1cc([N+](=O)[O-])cc2c1C=Cc1ccccc1O2,-31.4%
4,CN(CC(=O)NCc1ccccc1)Cc1cccc(F)c1.O=C(O)C(=O)O,9.59%
5,CCC1(C)CC(C(N)=S)CCO1 (stereo not drawn),27.4%
6,O=C(COc1cccc2c1CCN(Cc1ccc(Br)cc1)C2=O)N1CCOCC1,-58.4%
7,Cc1ccc(-c2n[nH]c(=O)c3ccccc23)cc1S(=O)(=O)NC(C)(C)C,13.6%
8,CCCn1c(NCc2ccc3c(c2)OCO3)nc2ccccc21,12.6%
9,Cc1nc(N)nc(SCc2ccc([N+](=O)[O-])cc2)c1N,-74.6%
10,COc1ccc(Cl)cc1NC(=O)c1ocnc1C,10.1%
11,CC(NC(=O)c1ccc(OC2CCN(Cc3ccccn3)CC2)cc1)c1nccs1 (stereo not drawn),-10.3%
12,CCCCNC(=O)CN(CCc1ccccc1)S(C)(=O)=O,-12.6%
13,CCCN1CCN(CCCNC(=O)CCn2nc(-c3ccccc3)ccc2=O)CC1,-47.4%
14,Br.N=c1n(CC(=O)c2cccc([N+](=O)[O-])c2)c2ccccc2n1Cc1ccccc1,-17.9%
15,CCC(CC)c1nnc(NC(=O)c2cccnc2SC)s1,15.4%
16,CCc1ccc(NC(=O)c2cccc(NC3=NC4CS(=O)(=O)CC4S3)c2)cc1 (stereo not drawn),18%
17,Cc1nnc(NC(=O)C2CCCO2)s1 (stereo not drawn),3.17%
18,Cc1oc(-c2cccc(Cl)c2)nc1CN1CCC(C(=O)NCC2CCCO2)CC1 (stereo not drawn),-57.1%
19,CC(C)C[C@@H](CSc1ccc(Br)cc1)N1CCN(CCc2ccccc2)CCC1=O,-70.6%
20,COc1cccc(/C=C2\SC(=N)N(c3ccc(F)cc3)C2=O)c1,9.22%
21,CN1CCN(Cc2nc3c(c(=O)n(C)c(=O)n3C)n2CCCc2ccccc2)CC1,-13.4%
22,CCOc1ccccc1C1CC(=O)NC(SCC(=O)Nc2nccs2)=C1C#N (stereo not drawn),-0.586%

row,SMILES,"hERG current change (%, negative = inhibition) at 10uM"
1,COC(=O)c1ccc(NC(=O)CCN2CCN(Cc3ccccc3)CC2)cc1,-58.6%
2,CCOc1ccc(OCc2ccc(C(=O)N(CC)CC)cc2)cc1,2.22%
3,CCOC(=O)c1sc(=S)n(C)c1NC(=O)c1cccc(Br)c1,5.67%
4,CC(C)NC(=O)CSCc1ccccc1Cl,12.9%
5,Fc1ccc(N/N=C(/c2ccccc2)c2ccccn2)cc1,-12.5%
6,CNS(=O)(=O)c1ccc2c3c(cccc13)C(=O)N2,9.73%
7,COC(=O)c1nn(-c2ccc(OC)cc2)c(=O)cc1NN,26.7%
8,COc1ccc2c(c1)c1c3n2CCN(C)C3=NCC1.Cl,-67.7%
9,C#C[C@]1(O)CC[C@H]2[C@@H]3CCC4=Cc5nc6nc7ccccc7n6cc5C[C@]4(C)[C@H]3CC[C@@]21C,-56.8%
10,COc1ccc(CC2(CO)CCN(Cc3cccn3-c3ccccn3)CC2)cc1,-75.4%
11,CCOc1cccc2sc(N(CCN(C)C)C(=O)CCS(=O)(=O)c3ccccc3)nc12.Cl,-23.5%
12,CCN1CCN(c2ccc(NC(=O)c3ccc(C#N)cc3F)cc2Cl)CC1,-72.1%
13,COc1ccc(OC2C(=O)N(Cc3ccc4c(c3)OCO4)C2c2sccc2C)cc1 (stereo not drawn),-5.31%
14,O=C(NC(=S)Nc1ccc(CN2CCCCC2)cc1)c1cc2ccccc2o1,-24.3%
15,CSCC[C@H](NC(=O)OC(C)(C)C)c1nnc(SCc2ccccc2)o1,-51.3%
16,CC[N+](C)(CC)CC(O)COCC1COc2ccccc2O1.[I-] (stereo not drawn),1.73%
17,CCOc1ccc(/C=N/NC(=O)c2ccc(Cn3cc([N+](=O)[O-])cn3)o2)cc1,-31.4%
18,Cc1cccc(OCC(=O)Nc2cc(S(=O)(=O)N3CCCCC3)ccc2N2CCN(C)CC2)c1,-63%
19,Cc1ccc(NC(=O)CSCC(=O)N2c3ccccc3CCc3ccccc32)cc1,7.66%
20,Fc1ccccc1N1CC(c2ccccc2)C(c2cccs2)=N1 (stereo not drawn),9.56%
21,COc1cccc(NS(=O)(=O)c2ccc3c(c2)n(C)c(=O)c(=O)n3C)c1,-6.59%
